# Assay results reported in PubChem BioAssay (NCATS).
# Inconclusive results are not listed. Activity calls are given as the source filed them. The call rests on the fitted dose curve; in most records, active means well fitted cell-killing curve with a large enough effect; inconclusive means small, poorly fitted or top-dose-only effect, or effect the other way; inactive means flat fitted curve, though single readings scatter.
# System: JEG-3
# Assay: Primary qHTS to identify gynecologic anti-cancer compounds using libraries of approved drugs and bioactive compounds (AID 1345084); further: nearly all actives have a fitted effect of over 55% in size
# Conditions: Gynecologic cancer cell panel viability, ATPlite luminescence, 48 h; series mostly up to 57.5 µM; activity change, negative = cytotoxicity: at the top concentration
# Outline: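 Cells, 1,000 per well, were allowed to settle for 16 h at 37 C before compound addition. Five concentrations were tested for 48 h, and viability was read by ATPlite luminescence after 15 min at room temperature.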
# On the % scale 0 is the no-effect control and ±100 the full control effect; potency means the concentration at half of the fitted maximal effect.
Structure (SMILES),"activity change, negative = cytotoxicity",Potency
O=C(O)c1cc2cccc([N+](=O)[O-])c2[nH]1,-8.59% (inactive),
COc1ccc(C(=O)Nc2ncc(-c3ccc(C(=O)O)cc3)s2)cc1,,15.8 µM (active)
CC(C)c1cc(C(=O)N2CC[C@H](NC(=O)C3CC3)C2)n[nH]1,-1.14% (inactive),
CN1c2ccccc2C(=O)N2CCC3c4ccccc4NC3C21 (stereo not drawn),,3.98 µM (active)
CC1=C(C(=O)O[C@@H]2O[C@H](COC3OCC(O)C(O)C3O)[C@@H](O)[C@H](O)[C@H]2O)C(C)(C)CCC1 (stereo partly drawn),-25.9% [at 25.3 µM] (inactive),
Nc1ccc(/C=C/C(=O)NCc2cc3cc(-c4ccc(C(=O)N5CCC(F)(F)CC5)cc4)cc(-c4ccc(F)cc4)c3o2)cn1,,1.58 µM (active)
CCCCNc1ncc2c(-c3ccc(CN4CCN(C)CC4)cc3)cn(C3CCC(O)CC3)c2n1 (stereo not drawn),-28.4% (inactive),
COc1ccc(F)cc1-c1cc(NC(=O)[C@@H]2CCCNC2)ncc1Cl,-32.1% (inactive),
CC[C@H](C)[C@H](NC(=O)[C@H]([C@@H](C)CC)N(C)C(C)=O)C(=O)N[C@H](C(=O)N[C@@H](CC(C)C)C(=O)[C@@]1(C)CO1)[C@@H](C)O,-12.2% (inactive),
CCOc1cc(N2CCC(O)CC2)ccc1Nc1ncc2c(n1)N(C1CCCC1)CCC(=O)N2C,-30.4% (inactive),
CC1(CCOC2OC(CO)C(O)C(O)C2O)CCC23OC2(C1)C(O)CC1C(C)(C(=O)O)CCCC13C (stereo not drawn),-3.46% [at 25.3 µM] (inactive),
CC(=O)NCC(=O)N1C2CCC1c1cc(Nc3ncc(C(F)(F)F)c(NC4CCC4)n3)ccc12 (stereo not drawn),-25.8% (inactive),
C[C@@H]1COCCN1c1cc(C2(S(C)(=O)=O)CC2)nc(-c2cccc3[nH]ccc23)n1,,7.08 µM (active)
